# Screening data as filed in PubChem.
# IL-1B inflam inh: blocks inflammasome-driven IL-1 beta release; THP-1 LPS/ATP IL-1B secretion, AlphaLISA, 16 h; hits give low values; actives 4.7% (n = 360,000); AID 743279; activity change, % at 57.5 µM; in the data active = activity change below about -50%; inconclusive = mostly about -30% to -49%
#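 Secreted IL-1B measured by AlphaLISA bead assay after 16 h compound exposure of THP-1 cells; compounds (final up to 57.5 uM) added 1 h before LPS (250 ng/mL) and ATP (1.25 mM) stimulation; lower signal means less secretion.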
# TDP1 cell noCPT: qHTS for Inhibitors of human tyrosyl-DNA phosphodiesterase 1 (TDP1): qHTS in cells in absence of CPT. DT40 Tdp1-/- hTDP1 cells, no CPT, ATP luminescence, 48 h. Potency, µM (doses to about 46.2 µM), hits mostly inhibitors. actives 15% (n = 420,000); note: nearly all actives have a fitted effect of over 55% in size
#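 A cellular qHTS used chicken DT40 cells lacking endogenous Tdp1 but carrying stably transfected human TDP1. Compounds were applied without camptothecin, and cell growth kinetics were judged by ATP-dependent luminescence after ≥48 hr.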
# DRD3 agonist: activates the human D3 dopamine receptor. D3R DiscoveRx beta-arrestin cells, luminescence, 90 min. max activation, %. actives 0.58% (n = 410,000). AID 652048; in the data active = max activation above about 30%
# Target sequence (P35462 whole entry, looked up): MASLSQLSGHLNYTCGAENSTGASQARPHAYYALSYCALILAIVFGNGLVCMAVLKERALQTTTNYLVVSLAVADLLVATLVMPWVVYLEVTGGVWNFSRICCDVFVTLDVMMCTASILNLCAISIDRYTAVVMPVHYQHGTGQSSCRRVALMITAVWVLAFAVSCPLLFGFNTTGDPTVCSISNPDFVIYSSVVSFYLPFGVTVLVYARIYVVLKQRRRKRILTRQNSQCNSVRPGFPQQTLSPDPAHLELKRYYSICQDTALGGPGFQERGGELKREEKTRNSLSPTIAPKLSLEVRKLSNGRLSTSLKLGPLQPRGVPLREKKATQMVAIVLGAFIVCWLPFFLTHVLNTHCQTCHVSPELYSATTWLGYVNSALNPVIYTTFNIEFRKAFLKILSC
#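 Cells at 1500/well, incubated overnight, then treated with pinned compounds (dopamine as control) for 90 min at 37 degrees C. DiscoveRx reagent added for 30 - 60 minutes at room temperature; luminescence read.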
# DT40 TDP1 CPT: DT40-hTDP1 cell growth loss with CPT. Potency, µM (titrated, usually from 46.2 µM), usual class: inhibitors. actives 12% (n = 420,000). AID 686979. chicken DT40 Tdp1-/-;hTDP1 cells + 20 nM CPT, ATP luminescence, 48 h; note: nearly all actives have a fitted effect of over 55% in size
#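 Chicken DT40 Tdp1-/- cells complemented with human TDP1, 400 cells/well, exposed to compounds plus 20 nM camptothecin for at least 48 h at 37 C; viability read as ATP content by CellTiter-Glo luminescence.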
# ClpP mod: qHTS Assay for Activators of ClpP. purified B. subtilis ClpP, FRET peptide cleavage, 20 min. Potency, µM (highest dose often 57.5 µM). actives 1.9% (n = 340,000). AID 651965, 2013; active = well fitted falling curve with a large enough effect; inconclusive = small, poorly fitted or top-dose-only effect; inactive = no such curve, though single readings can be large or run the other way; note: the source files actives as falling curves though it sought activators and does not explain the sign; nearly all actives have a fitted effect of over 65% in size
# Target sequence (P80244 whole entry, looked up): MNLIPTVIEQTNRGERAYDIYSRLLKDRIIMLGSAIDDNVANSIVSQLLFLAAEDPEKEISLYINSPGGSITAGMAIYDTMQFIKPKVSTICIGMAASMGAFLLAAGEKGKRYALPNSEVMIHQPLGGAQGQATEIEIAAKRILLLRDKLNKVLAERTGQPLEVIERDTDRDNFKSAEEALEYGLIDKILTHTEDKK
#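 FRET quenching reversal measured ClpP activation: 10 microg/mL B. subtilis ClpP at pH 8 with the FRET-FV decapeptide, read at 430 nm after 320 nm excitation. The 20-min minus 0-min signal was scaled between DMSO/no-enzyme wells and ADEP (5.8 microM final).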
# D3 antag: antagonists of human D3 dopamine receptor; max response, negative = inhibition, %; actives 2.5% (n = 360,000); D3R cells, DiscoveRx beta-arrestin luminescence, antagonist mode; hits give low values; P35462; in the data active = max response below about -50%; inconclusive = no clear call, values can overlap the other calls
#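 Cells expressing the human receptor were seeded at 1500 cells/well, incubated overnight at 37 degrees C in 5% CO2, then exposed to library compounds with dopamine controls for 90 minutes at 37 degrees C before luminescent detection.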
# A number is an active result; . = inactive; ? = inconclusive; / = no result shown; [ ] = dose if it differs, or a comment. A selection: hits, their analogues and other compounds. The true share with any hit is near 21%. Unless noted, calls come from the whole dose curve; as a rule, active = well fitted inhibition curve with a large enough effect; inconclusive = small, poorly fitted or top-dose-only effect; inactive = flat fitted curve, though single readings scatter.
SMILES,IL-1B inflam inh,TDP1 cell noCPT,DRD3 agonist,DT40 TDP1 CPT,ClpP mod,D3 antag
COc1ccc(NC(=O)c2nnn(CC(=O)Nc3cc(C)cc(C)c3)c2N)c(OC)c1,/,.,.,.,.,/
O=C(c1cc2nc(-c3ccccc3)cc(-c3ccccc3)n2n1)N1CCCC1,-67,?,.,?,/,.
Cn1cccc1C(=O)N1CCC2(CCCN(C(=O)Nc3ccccc3)C2)CC1,/,.,/,.,/,/
Cc1ccccc1Nc1nc(N)nc(C)c1Br,.,15µM,.,?,/,.
CCOC(=O)CNC(=O)C1c2cc(OC)c(OC)cc2C(=O)N(C)C1c1ccccc1F (configuration not stated),.,.,.,.,.,.
COc1ccc(C(C(=O)NC2CCCC2)N(Cc2ccco2)C(=O)c2snc(C(N)=O)c2N)cc1OC (configuration not stated),-58.7,.,.,?,.,.
Cc1ccccc1CN1C[C@@H]2C[C@@H](c3cn[nH]c3-c3ccccc3)N3CCC[C@@]23C1=O,-63,?,.,?,/,.
O=C1CN(C(=O)c2ccccc2)C(c2ccccc2)c2cc(Cl)ccc2N1 (configuration not stated),.,?,.,.,/,.
COc1cc2c(cc1OC)C(C(=O)c1ccc(OC)c(OC)c1O)=NCC2,/,.[9.04 µM],/,.[9.04 µM],/,/
CCOC(=O)c1sc(NC(=O)c2cc(CC)on2)c(C(=O)OCC)c1C,/,.,.,?,.,/
Cc1ccccc1NC(=O)C1CC(Cl)=CCC1C(=O)O (configuration not stated),.,13µM,.,?,.,.
Cn1nc(-c2ccccc2F)c2cc(C(=O)Nc3ccc4c(c3)OCCO4)sc21,-65,21µM,.,?,?,.
COc1cc(C)c2sc3ccccc3c(=O)c2c1NCCN(C)C,/,5.8µM,.,6.51µM,.,.
CCOC(=O)c1cc([N+](=O)[O-])c([N+](=O)[O-])cc1NC(C)=O,-81.4,0.92µM,.,?,?,.
Cc1nccn1CCCN1C(=O)OC2(CCCCC2)C1(C)O (configuration not stated),.,21µM,.,?,.,.
COc1ccc(N2CC3=C(C2=O)C(c2ccc(O)c(OC)c2)NC(=O)N3C)cc1 (configuration not stated),/,/,.,/,.,/
COc1cccc(N2CCN(C(=O)c3ccc(-c4ccccc4)cc3)CC2)c1,.,.,.,.,.,.
OCCCc1nc2ccccc2n1CCCCOc1ccccc1,.,?,.,?,.,.
Cc1cnc(NC(=O)CC(C)c2ccccc2)s1 (configuration not stated),.,5.2µM,.,6.5µM,/,.
O=C(CSc1cccc[n+]1[O-])c1cc2ccccc2o1,.,?,.,21µM,.,.
Cc1ccn2c(=O)nc(SCC(=O)NC3CCCC3)nc2c1,.,.,.,.,.,.
COc1ccc(C(C)(C)C)cc1NC(=O)C1CC=CCC1C(=O)O (configuration not stated),.,15µM,.,?,.,.
CCCCNc1nc2c(S(=O)(=O)c3ccc(Br)cc3)nnn2c2ccsc12,/,.,.,.,?,/
CCC(Oc1ccccc1)C(=O)Nc1cc(-c2ccccc2OC)nn1-c1ccccc1 (configuration not stated),/,23µM,.,?,?,/
Cc1noc(C)c1CSc1nc2ccccc2n1C,.,.,.,?,.,.
SMILES,IL-1B inflam inh,TDP1 cell noCPT,DRD3 agonist,DT40 TDP1 CPT,ClpP mod,D3 antag
COc1cc(OC)cc(-c2nc3cc(C)ccc3o2)c1,.,?,.,?,25µM,.
Cc1ccc(S(=O)(=O)c2cn(CC(=O)Nc3ccc4c(c3)OCO4)c3ccccc3c2=O)cc1,/,?,.,.,.,/
Cc1ccc(-n2ncc3c(NNC(=O)c4cccs4)ncnc32)cc1,.,.,.,.,/,.
O=C(Nc1ccc(F)cc1)c1nc2c(nnn2Cc2cccc3ccccc23)c(=O)[nH]1,-98,15µM,.,?,/,?
CCCCc1nn2c(=O)cc(COC(=O)c3ccc(NC(=O)C(CC)CC)cc3)nc2s1,/,.,.,.,.,/
CCC(=O)N1CCc2cc(CNC(=O)c3ccccc3C)ccc21,/,?,.,?,.,/
CN(Cc1ccccc1)C(=O)c1ccc(NC(=O)Cc2ccc(NC(=O)C3CCN(C(=O)CCc4ccccc4)CC3)cc2)cc1,.,10µM,.,26µM,.,?
CC(=O)/C(C#N)=C1\NC(=O)C(Cc2ccc(F)cc2)S1 (configuration not stated),.,1.3µM,.,?,/,.
COc1ccc(N(C(=O)C(C)C)S(=O)(=O)c2cccs2)cc1,.,?,.,.,.,?
O=C1/C(=C/c2cccnc2)CCc2c1[nH]c1ccccc21,-103,?,.,18µM,/,.
CCOC(=O)c1csc(NC(=O)c2cc(OC)c(OC)c(OC)c2)n1,-54,?,.,?,.,.
OCCOCCNc1ncnc2sc(-c3ccccc3)cc12,.,?,.,?,32µM,.
O=C(Nc1ccc(F)cc1F)Nc1csc2ccccc12,-92,23µM,.,?,11µM,.
COc1ccc(CCn2c(C3CCCCC3)nc3c(c(=O)c4ccccc4n3C)c2=O)cc1OC,.,?,.,?,/,.
CCC(C)(C)n1nnnc1C(c1cc(OC)ccc1OC)N1CCN(Cc2ccccc2)CC1 (configuration not stated),.,?,.,?,/,.
COc1ccc(-c2ccc(C(=O)N3CCc4c(cnc(C)c4CNS(=O)(=O)N(C)C)C3)o2)cc1,/,?,/,.[9.04 µM],/,/
